# Hit rate of the full screen: of about 5,500 compounds, about 2,000 (36%) were called active. Another 18% or so got no clear call; they are omitted. The list shows a part of the results. Values without a mark were called inactive. Rule as the data show it: active = normalized growth mostly below about 0.91 (no sharp cut-off); inconclusive = no clear call, values can overlap the other calls; inactive = mostly above about 0.92.
# Assay: chemical genetic growth profiling, strain panel (AID 1159580);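 also: tested at 20 µM; growth read once vehicle control cultures reached saturation at 30 °C; 1 = growth at the plate median or of vehicle wells; lower values mean less growth of the strain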
# Conditions: growth OD
# [1] = S. cerevisiae deletion strains, locus YAL013W, strain DEP1, stronger effect = lower value
# [2] = S. cerevisiae deletion strains, locus YAL040C, strain CLN3, stronger effect = lower value
# [3] = S. cerevisiae deletion strains, locus YCL061C, strain MRC1 (second series), stronger effect = lower value
# [4] = S. cerevisiae deletion strains, locus YDR150W, strain NUM1, stronger effect = lower value
# [5] = S. cerevisiae deletion strains, locus YDR363W, strain ESC2, stronger effect = lower value
# [6] = S. cerevisiae deletion strains, locus YER002W, strain NOP16, stronger effect = lower value
# [7] = S. cerevisiae deletion strains, locus YGR078C, strain PAC10, stronger effect = lower value
# [8] = S. cerevisiae deletion strains, locus YJR075W, strain HOC1, stronger effect = lower value
# [9] = S. cerevisiae deletion strains, locus YMR307W, strain GAS1, stronger effect = lower value
# [10] = S. cerevisiae deletion strains, locus YNL153C, strain GIM3, stronger effect = lower value
# [11] = S. cerevisiae deletion strains, locus YNL175C, strain NOP13, stronger effect = lower value
# [12] = S. cerevisiae deletion strains, locus YNL197C, strain WHI3, stronger effect = lower value
# [13] = S. cerevisiae deletion strains, locus YNL224C, strain SQS1, stronger effect = lower value
# [14] = S. cerevisiae deletion strains, locus YOR083W, strain WHI5 (second series), stronger effect = lower value
# [15] = S. cerevisiae deletion strains, locus YGR229C, strain SMI1, stronger effect = lower value
# [16] = S. cerevisiae deletion strains, locus YPL055C, strain LGE1, stronger effect = lower value
# [17] = S. cerevisiae deletion strains, locus YMR263W, strain SAP30, stronger effect = lower value
# [18] = S. cerevisiae deletion strains, locus YNL128W, strain TEP1, stronger effect = lower value
# [19] = S. cerevisiae deletion strains, locus YNL322C, strain KRE1, stronger effect = lower value
# [20] = S. cerevisiae deletion strains, locus YPL241C, strain CIN2, stronger effect = lower value
smiles,measurement,setting,value
CCCN1CCO[C@@H]2c3cc(O)ccc3OC[C@H]21,normalized growth,[1],0.981
same,normalized growth,[2],1.09
same,normalized growth,[3],1
same,normalized growth,[4],0.999
same,normalized growth,[5],1.03
same,normalized growth,[6],0.989
same,normalized growth,[7],1.01
same,normalized growth,[8],0.993
same,normalized growth,[9],0.981
same,normalized growth,[10],0.97
same,normalized growth,[11],1.02
same,normalized growth,[12],1
same,normalized growth,[13],0.993
same,normalized growth,[14],1.02
CCCN1CCc2cccc3c2[C@H]1Cc1ccc(O)c(O)c1-3,normalized growth,[2],0.955
same,normalized growth,[3],0.516 (active)
same,normalized growth,[5],0.79 (active)
same,normalized growth,[6],0.975
same,normalized growth,[15],0.186 (active)
same,normalized growth,[9],0.481 (active)
same,normalized growth,[10],0.534 (active)
same,normalized growth,[11],0.96
same,normalized growth,[12],0.985
same,normalized growth,[13],0.996
same,normalized growth,[14],0.631 (active)
same,normalized growth,[16],0.23 (active)
COc1cc2c3cc1Oc1cc(ccc1O)OC1c4c(cc(OC)c(O)c4Oc4ccc(cc4)CC3N(C)CC2)CCN1C (stereo unspecified),normalized growth,[1],0.992
same,normalized growth,"S. cerevisiae deletion strains, locus YBR021W, strain FUR4, stronger effect = lower value",0.971
same,normalized growth,"S. cerevisiae deletion strains, locus YBR229C, strain ROT2, stronger effect = lower value",0.993
same,normalized growth,"S. cerevisiae deletion strains, locus YCL029C, strain bik1, stronger effect = lower value",0.967
same,normalized growth,"S. cerevisiae deletion strains, locus YDL035C, strain GPR1, stronger effect = lower value",0.978
same,normalized growth,"S. cerevisiae deletion strains, locus YDL074C, strain BRE1, stronger effect = lower value",1.02
same,normalized growth,"S. cerevisiae deletion strains, locus YDL101C, strain DUN1, stronger effect = lower value",0.993
same,normalized growth,"S. cerevisiae deletion strains, locus YDL134C, strain PPH21, stronger effect = lower value",0.996
same,normalized growth,"S. cerevisiae deletion strains, locus YDL185W, strain tfp1, stronger effect = lower value",0.966
same,normalized growth,"S. cerevisiae deletion strains, locus YDL192W, strain arf1, stronger effect = lower value",0.981
same,normalized growth,"S. cerevisiae deletion strains, locus YDR101C, strain arx1, stronger effect = lower value",0.983
same,normalized growth,[4],0.995
same,normalized growth,"S. cerevisiae deletion strains, locus YDR162C, strain NBP2, stronger effect = lower value",1.01
same,normalized growth,"S. cerevisiae deletion strains, locus YDR318W, strain mcm21, stronger effect = lower value",0.965
same,normalized growth,"S. cerevisiae deletion strains, locus YDR388W, stronger effect = lower value",0.989
same,normalized growth,"S. cerevisiae deletion strains, locus YDR502C, strain sam2, stronger effect = lower value",0.984
same,normalized growth,"S. cerevisiae deletion strains, locus YEL061C, strain CIN8, stronger effect = lower value",0.985
same,normalized growth,"S. cerevisiae deletion strains, locus YER110C, stronger effect = lower value",0.966
same,normalized growth,"S. cerevisiae deletion strains, locus YER155C, strain BEM2, stronger effect = lower value",0.999
same,normalized growth,"S. cerevisiae deletion strains, locus YER167W, strain BCK2, stronger effect = lower value",0.958
same,normalized growth,"S. cerevisiae deletion strains, locus YGL078C, strain dbp3, stronger effect = lower value",0.979
same,normalized growth,"S. cerevisiae deletion strains, locus YGL086W, strain mad1, stronger effect = lower value",0.963
same,normalized growth,"S. cerevisiae deletion strains, locus YGL248W, strain PDE1, stronger effect = lower value",0.999
same,normalized growth,[7],1.02
same,normalized growth,"S. cerevisiae deletion strains, locus YGR135W, strain pre9, stronger effect = lower value",0.991
same,normalized growth,[15],1.01
same,normalized growth,"S. cerevisiae deletion strains, locus YGR252W, strain gcn5, stronger effect = lower value",0.925
same,normalized growth,"S. cerevisiae deletion strains, locus YHR030C, strain SLT2, stronger effect = lower value",0.972
same,normalized growth,"S. cerevisiae deletion strains, locus YHR079C, strain IRE1 (second series), stronger effect = lower value",0.992
same,normalized growth,"S. cerevisiae deletion strains, locus YHR094C, strain hxt1, stronger effect = lower value",0.957
same,normalized growth,"S. cerevisiae deletion strains, locus YHR129C, strain ARP1, stronger effect = lower value",0.997
same,normalized growth,"S. cerevisiae deletion strains, locus YHR200W, strain rpn10, stronger effect = lower value",0.964
same,normalized growth,"S. cerevisiae deletion strains, locus YIL066C, strain RNR3, stronger effect = lower value",0.996
same,normalized growth,"S. cerevisiae deletion strains, locus YIL073C, strain SPO22, stronger effect = lower value",0.899
same,normalized growth,"S. cerevisiae deletion strains, locus YIL125W, strain kgd1, stronger effect = lower value",0.984
same,normalized growth,"S. cerevisiae deletion strains, locus YIR030C, strain dcg1, stronger effect = lower value",0.978
same,normalized growth,"S. cerevisiae deletion strains, locus YJL095W, strain BCK1, stronger effect = lower value",1.03
same,normalized growth,"S. cerevisiae deletion strains, locus YJL134W, strain LCB3, stronger effect = lower value",0.99
same,normalized growth,"S. cerevisiae deletion strains, locus YJL168C, strain set2, stronger effect = lower value",0.986
same,normalized growth,"S. cerevisiae deletion strains, locus YJL187C, strain SWE1 (second series), stronger effect = lower value",0.999
same,normalized growth,"S. cerevisiae deletion strains, locus YJR043C, strain POL32, stronger effect = lower value",0.952
same,normalized growth,[8],1.05
same,normalized growth,"S. cerevisiae deletion strains, locus YKL009W, strain mrt4, stronger effect = lower value",0.977
same,normalized growth,"S. cerevisiae deletion strains, locus YKL068W, stronger effect = lower value",0.975
same,normalized growth,"S. cerevisiae deletion strains, locus YKL085W, strain MDH1 (second series), stronger effect = lower value",0.995
same,normalized growth,"S. cerevisiae deletion strains, locus YKL085W, strain MDH1, stronger effect = lower value",0.995
same,normalized growth,"S. cerevisiae deletion strains, locus YKL190W, strain CNB1, stronger effect = lower value",0.998
same,normalized growth,"S. cerevisiae deletion strains, locus YKR001C, strain vps1, stronger effect = lower value",0.969
same,normalized growth,"S. cerevisiae deletion strains, locus YLR039C, strain RIC1, stronger effect = lower value",0.942
same,normalized growth,"S. cerevisiae deletion strains, locus YLR058C, strain SHM2, stronger effect = lower value",0.988
same,normalized growth,"S. cerevisiae deletion strains, locus YLR102C, strain apc9, stronger effect = lower value",0.98
same,normalized growth,"S. cerevisiae deletion strains, locus YLR262C, strain YPT6, stronger effect = lower value",0.982
same,normalized growth,"S. cerevisiae deletion strains, locus YLR268W, strain sec22, stronger effect = lower value",1
same,normalized growth,"S. cerevisiae deletion strains, locus YLR330W, strain CHS5, stronger effect = lower value",0.987
same,normalized growth,"S. cerevisiae deletion strains, locus YLR342W, strain FKS1 (second series), stronger effect = lower value",0.957
same,normalized growth,"S. cerevisiae deletion strains, locus YLR371W, strain rom2, stronger effect = lower value",0.968
same,normalized growth,"S. cerevisiae deletion strains, locus YLR418C, strain cdc73, stronger effect = lower value",1.02
same,normalized growth,"S. cerevisiae deletion strains, locus YML016C, strain PPZ1, stronger effect = lower value",0.99
same,normalized growth,"S. cerevisiae deletion strains, locus YML032C, strain rad52, stronger effect = lower value",0.951
same,normalized growth,"S. cerevisiae deletion strains, locus YML124C, strain tub3, stronger effect = lower value",0.976
same,normalized growth,"S. cerevisiae deletion strains, locus YMR078C, strain ctf18, stronger effect = lower value",0.968
same,normalized growth,"S. cerevisiae deletion strains, locus YMR223W, strain ubp8, stronger effect = lower value",0.951
same,normalized growth,[17],1.01
same,normalized growth,[9],0.955
same,normalized growth,"S. cerevisiae deletion strains, locus YNL067W, strain RPL9B, stronger effect = lower value",1
same,normalized growth,[18],0.99
same,normalized growth,[10],1.02
same,normalized growth,"S. cerevisiae deletion strains, locus YNL233W, strain BNI4, stronger effect = lower value",1.02
same,normalized growth,"S. cerevisiae deletion strains, locus YNL250W, strain rad50, stronger effect = lower value",0.973
same,normalized growth,"S. cerevisiae deletion strains, locus YNL271C, strain bni1, stronger effect = lower value",0.993
same,normalized growth,"S. cerevisiae deletion strains, locus YNL298W, strain CLA4, stronger effect = lower value",0.967
same,normalized growth,"S. cerevisiae deletion strains, locus YNL307C, strain MCK1, stronger effect = lower value",0.952
same,normalized growth,[19],0.979
same,normalized growth,"S. cerevisiae deletion strains, locus YNR052C, strain pop2, stronger effect = lower value",0.961
same,normalized growth,"S. cerevisiae deletion strains, locus YOL006C, strain TOP1, stronger effect = lower value",1.03
same,normalized growth,"S. cerevisiae deletion strains, locus YOL012C, strain htz1",1.06
same,normalized growth,"S. cerevisiae deletion strains, locus YOL147C, strain pex11, stronger effect = lower value",0.973
same,normalized growth,"S. cerevisiae deletion strains, locus YOR061W, strain CKA2, stronger effect = lower value",0.998
same,normalized growth,"S. cerevisiae deletion strains, locus YOR069W, strain VPS5, stronger effect = lower value",0.991
same,normalized growth,"S. cerevisiae deletion strains, locus YOR136W, strain idh2, stronger effect = lower value",0.96
same,normalized growth,"S. cerevisiae deletion strains, locus YOR144C, strain elg1, stronger effect = lower value",0.982
same,normalized growth,"S. cerevisiae deletion strains, locus YOR184W, strain ser1, stronger effect = lower value",0.93
same,normalized growth,"S. cerevisiae deletion strains, locus YOR316C, strain cot1, stronger effect = lower value",0.977
same,normalized growth,[16],1
same,normalized growth,[20],0.997
same,normalized growth,"S. cerevisiae deletion strains, locus YPR119W, strain clb2, stronger effect = lower value",0.989
same,normalized growth,"S. cerevisiae deletion strains, locus YPR141C, strain kar3, stronger effect = lower value",0.99
same,normalized growth,"S. cerevisiae deletion strains, locus YPR163C, strain tif3, stronger effect = lower value",0.96
same,normalized growth,"S. cerevisiae deletion strains, locus YPR167C, strain met16, stronger effect = lower value",0.98
same,normalized growth,"S. cerevisiae deletion strains, strain wtn01, stronger effect = lower value",1.01
same,normalized growth,"S. cerevisiae strains, strain wild type, stronger effect = lower value",0.989
CCCN1CCc2cc(O)cc3c2[C@H]1Cc1ccc(O)c(O)c1-3,normalized growth,[2],1.03
same,normalized growth,[3],0.779 (active)
same,normalized growth,[5],0.922
same,normalized growth,[6],1.01
same,normalized growth,[9],0.771 (active)
same,normalized growth,[11],1.01
same,normalized growth,[12],0.983
same,normalized growth,[13],1.01
same,normalized growth,[19],0.654 (active)
same,normalized growth,[14],0.926
same,normalized growth,[16],0.553 (active)
COc1ccc2c(c1O)-c1cccc3c1[C@@H](C2)N(C)CC3,normalized growth,[1],0.986
same,normalized growth,[2],0.995
same,normalized growth,[3],1.01
same,normalized growth,[5],0.994
same,normalized growth,[6],1.01
same,normalized growth,[7],1.05
same,normalized growth,[15],1.02
same,normalized growth,[8],1
same,normalized growth,[17],0.994
same,normalized growth,[9],1.02
same,normalized growth,[18],1.01
same,normalized growth,[11],1.02
same,normalized growth,[12],1.02
same,normalized growth,[13],1.01
same,normalized growth,[19],0.985
same,normalized growth,[14],0.972
same,normalized growth,[16],0.989
same,normalized growth,[20],1.01
